The source of these data is PubChem BioAssay.

The nature of experiment [1]: compound effects on lung adenocarcinoma cell viability – A549, calcein-AM fluorescence, 48 h, basal, profiling panel (AID 1162). Also: test concentration not given here. As to conditions: higher = more signal.
A short description of experiment [2]: compound effects on differentiated 3T3-L1 adipocyte viability – cell-based, 3T3-L1 adipocytes, calcein-AM fluorescence, 48 h, basal, profiling panel (AID 1163). Also: test concentration not given here. As to conditions: 3T3-L1 adipocytes viability, higher = more signal.
The nature of experiment [3]: compound effects on hepatocellular carcinoma cell viability – HepG2, calcein-AM fluorescence, 48 h, basal, profiling panel (AID 1164). Also: test concentration not given here. The following applies: higher = more signal.
Experiment [4] can be described thus: compound effects on multiple myeloma cell viability – MM1S, calcein-AM fluorescence, 48 h, basal, profiling panel (AID 1165). Also: test concentration not given here. As to conditions: higher = more signal.
Experiment [5] is described as follows: calcein-AM signal in unstimulated myeloma cells – cell-based, calcein-AM fluorescence, 48 h, PK04 Diversity Set, profiling panel (AID 1166).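 Also: cells grown under basal conditions without added stimulus; test concentration not given here.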 The following applies: RPMI8226 myeloma viability, higher = more signal.
A short description of experiment [6]: JC-1 mitochondrial signal, unstimulated HepG2 cells – cell-based, JC-1 fluorescence, 24 h, 100 nL compound, profiling panel (AID 1167). Also: test concentration not given here. As to conditions: HepG2 mitochondrial potential, higher = more signal.
The nature of experiment [7]: JC-1 mitochondrial signal, unstimulated adipocytes – cell-based, JC-1 fluorescence, 3T3-L1 adipocytes, 24 h, 100 nL compound, profiling panel (AID 1168). Also: test concentration not given here. As to conditions: JC-1 mitochondrial fluorescence, higher = more signal, called active from +8 up or from −8 down.
Experiment [8] is described as follows: JC-1 mitochondrial signal, unstimulated myeloma cells – cell-based, JC-1 fluorescence, RPMI8226, 24 h, 100 nL compound, profiling panel (AID 1169). Also: test concentration not given here. As to conditions: JC-1 mitochondrial potential fluorescence, higher = more signal.
The nature of experiment [9]: JC-1 mitochondrial signal, unstimulated MM1S myeloma – cell-based, JC-1 fluorescence, 24 h, 100 nL compound, profiling panel (AID 1170). Also: test concentration not given here. The following applies: MM1S mitochondrial potential, higher = more signal.
Experiment [10] can be described thus: resazurin metabolic signal in A549 cells – cell-based, resazurin fluorescence, 24 h, PK04 Diversity Set, profiling panel (AID 1171). Also: test concentration not given here. The following applies: A549 viability, higher = more signal, called active from +8 up or from −8 down.
A short description of experiment [11]: resazurin metabolic signal in HepG2 cells – cell-based, resazurin fluorescence, 24 h, PK04 Diversity Set, profiling panel (AID 1172). Also: test concentration not given here. The following applies: HepG2 viability, higher = more signal.
Experiment [12] can be described thus: budding yeast growth changes without added modifier – OD600, strain BY4716, 24 h, basal condition, primary screen (AID 1173). The following applies: S. cerevisiae BY4716 growth, OD600, 24 h; higher = more signal, called active from +8 up or from −8 down.
Experiment [13] can be described thus: viability profiling in MM1S myeloma cells – cell-based, resazurin fluorescence, basal, 24 h, PK04 Diversity Set, profiling panel (AID 1174). Also: test concentration not given here. As to conditions: higher = more signal, called active from +8 up or from −8 down. In general terms: Alamar Blue is a resazurin reagent that responds to reducing activity.
The target in experiment [14] is Dihydroorotate dehydrogenase (quinone), mitochondrial (Plasmodium falciparum (isolate 3D7)) (UniProt Q08210). Kind of experiment: inhibition of P. falciparum DHODH – biochemical, C-terminal His tag, absorbance 600 nm, primary screen (AID 1175).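 Also: recombinant parasite enzyme with a five histidine tag at its C terminus; test concentration not given here.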 As to conditions: PfDHODH enzyme, DCIP absorbance 600 nm; higher = more signal, called active from +8 up or from −8 down.
Dihydroorotate dehydrogenase (quinone), mitochondrial (Plasmodium falciparum (isolate 3D7)), sequence (Q08210 whole entry, looked up): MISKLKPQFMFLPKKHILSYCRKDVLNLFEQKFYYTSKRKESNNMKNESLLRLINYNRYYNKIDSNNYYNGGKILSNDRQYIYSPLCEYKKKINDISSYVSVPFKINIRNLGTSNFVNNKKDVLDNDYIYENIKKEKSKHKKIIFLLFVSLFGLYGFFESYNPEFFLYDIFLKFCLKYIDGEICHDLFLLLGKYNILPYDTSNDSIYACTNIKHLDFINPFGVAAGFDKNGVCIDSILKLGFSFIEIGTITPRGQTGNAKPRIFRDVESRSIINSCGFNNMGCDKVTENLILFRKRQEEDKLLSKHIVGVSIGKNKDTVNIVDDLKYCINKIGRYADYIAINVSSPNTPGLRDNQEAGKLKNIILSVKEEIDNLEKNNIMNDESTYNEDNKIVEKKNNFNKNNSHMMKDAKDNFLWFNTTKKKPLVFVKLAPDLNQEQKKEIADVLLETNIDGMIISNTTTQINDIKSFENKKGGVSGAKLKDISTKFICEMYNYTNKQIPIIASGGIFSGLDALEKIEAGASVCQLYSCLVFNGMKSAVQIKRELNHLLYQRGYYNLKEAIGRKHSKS
The nature of experiment [15]: inhibition of PAO1 biofilm formation – strain PAO1, LB-PBS medium, absorbance 600 nm, primary screen (AID 1176). Also: test concentration not given here. The following applies: P. aeruginosa PAO1 growth/biofilm, A600, 12 h; higher = more signal.
A short description of experiment [16]: growth modulation of vineyard yeast isolate – strain RM11-1a, OD600, basal, 24 h, primary screen (AID 1177).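 Also: cultures grown under basal conditions with no added stressor; test concentration not given here.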 As to conditions: S. cerevisiae RM11-1a growth, OD600, 24 h; higher = more signal, called active from +8 up or from −8 down.
Experiment [17] in a line: growth of efflux-deficient E. coli DRC39 – strain DRC39, OD650, 24 h, E. coli filamentation inducers, primary screen (AID 1178).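 Also: growth measured as culture turbidity by optical density at 650 nm; test concentration not given here.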 As to conditions: E. coli DRC39 acrAB, higher = more signal, called active from +8 up or from −8 down.
Experiment [18] in a line: growth of efflux-deficient E. coli DRC39 – strain DRC39, OD650, 48 h, E. coli filamentation inducers, primary screen (AID 1179).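 Also: screen aims at cell division blockers that make cells filament.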 The following applies: E. coli DRC39 delta-acrAB growth, higher = more signal, called active from +8 up or from −8 down.
Experiment [19] is described as follows: viability profiling in RPMI8226 myeloma cells – cell-based, resazurin fluorescence, basal, 24 h, PK04 Diversity Set, profiling panel (AID 1180).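 Also: RPMI8826 multiple myeloma cell line at 5000 cells per well; test concentration not given here.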 As to conditions: higher = more signal.
In experiment [20] the target is E3 ubiquitin-protein ligase XIAP (Homo sapiens) (UniProt P98170). The experiment in a line: small molecules binding XIAP protein – biophysical, small-molecule microarray, fluorescence 635 nm, primary screen (AID 1181).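 Also: score merges 667 nm emission and signal to noise over triplicate slides.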 The following applies: higher = more signal.
E3 ubiquitin-protein ligase XIAP (Homo sapiens), sequence (P98170 whole entry, looked up): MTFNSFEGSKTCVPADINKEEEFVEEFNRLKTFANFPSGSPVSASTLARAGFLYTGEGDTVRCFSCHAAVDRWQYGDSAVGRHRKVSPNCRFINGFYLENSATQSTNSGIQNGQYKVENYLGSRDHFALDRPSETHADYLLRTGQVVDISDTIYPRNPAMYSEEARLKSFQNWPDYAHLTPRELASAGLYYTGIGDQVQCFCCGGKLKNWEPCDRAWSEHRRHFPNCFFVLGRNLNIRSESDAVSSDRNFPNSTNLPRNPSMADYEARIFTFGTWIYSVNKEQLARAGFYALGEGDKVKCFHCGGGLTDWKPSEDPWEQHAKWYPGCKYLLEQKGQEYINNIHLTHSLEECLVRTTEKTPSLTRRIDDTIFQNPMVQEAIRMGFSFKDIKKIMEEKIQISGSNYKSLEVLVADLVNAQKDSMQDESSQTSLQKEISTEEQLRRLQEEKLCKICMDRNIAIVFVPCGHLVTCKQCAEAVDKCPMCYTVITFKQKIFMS

Activity calls are given as the source filed them. Unless noted, no rule for the calls is given here.

Consider `COc1ccc([Si](C)(C)[C@@H]2[C@@H](CCO)O[C@]3(C(=O)N(Cc4ccc(N(C=O)c5ccccc5)cc4)c4ccccc43)[C@H]2C)cc1`, for which the z-score was -0.844 in experiment [1]; -0.193 in [2]; -3.46 in experiment [3]; -1.94 in [4]; -3.9 in experiment [5]; -0.164 in experiment [6]. Besides, the z-score in [7] was 0.21 (inactive); in experiment [8] it was -0.95; in [9] it was -1.26; in experiment [10], -2.71 (inactive); in [11], -1.59; in [12], 1.76 (inactive). For the same molecule, the z-score is -2.44 (inactive) in experiment [13]; 1.46 (inactive) in [15]; 4.89 (inactive) in [16]; 0.544 (inactive) in experiment [17]; -0.339 (inactive) in experiment [18]; -2.25 in [19]. Besides, the composite z-score is -0.493 (inactive) in [14] and -0.184 in experiment [20].
Regarding `O=C1C[C@]2(c3ccc([N+](=O)[O-])cc3)C(=O)N(CC(F)(F)F)c3cc(CO)ccc3[C@H]2N1C1CCCCC1`, the z-score in experiment [1] was 1.81; in experiment [2], -0.677; in [3] it was 0.203; in [4] it was 0.0687; in [5], 1; in experiment [6] it was 0.38. Besides, the z-score in [7] was 0.986 (inactive); in experiment [8], 0.247; in experiment [9], 1.9; in experiment [10] it was -0.745 (inactive); in [11] it was 0.0882; in experiment [12] it was 0.434 (inactive). For the same molecule, the z-score is 0.679 (inactive) in experiment [13]; -0.686 (inactive) in experiment [15]; -0.0434 (inactive) in [16]; 0.235 (inactive) in experiment [17]; 0.16 (inactive) in experiment [18]; 0.964 in [19]. The composite z-score was -1.69 (inactive) in [14] and -0.273 in [20].
On to `COC(=O)[C@@]1(Cc2ccc(F)cc2)[C@H]2c3cc(C(=O)N(C)C)n(Cc4ccc(Cl)c(C(F)(F)F)c4)c3C[C@H]2CN1C(=O)c1ccccc1`, for which the z-score in [1] was -1.16; in [2], -0.207; in [3] it was -1.04; in [4] it was -2.26; in experiment [5], -4.06; in [6] it was 1.96. The z-score is -1.47 (inactive) in [7]; -0.854 in experiment [8]; -1.54 in experiment [9]; -1.27 (inactive) in [10]; -0.81 in experiment [11]; 0.359 (inactive) in experiment [12]. Moreover, the z-score in experiment [13] is -2.72 (inactive); in experiment [15] it was 1.09 (inactive); in experiment [16], -0.285 (inactive); in experiment [17], -1.2 (inactive); in experiment [18], -0.531 (inactive); in experiment [19], -3.26. Also, the composite z-score in [14] was 0.117 (inactive); in experiment [20] it was 0.929.
`C=C(CCCC)/C(=C/C[C@@H](OC(C)=O)c1ccc(OCCO)cc1)c1cnc2ccccc2c1`: the z-score in [1] was 2.57; in experiment [2], 0.197; in experiment [3] it was 1.12; in experiment [4], -1.27; in [5], -0.0971; in experiment [6], 1.65. In addition, the z-score in [7] was -0.38 (inactive); in experiment [8], -0.364; in experiment [9] it was -1.16; in [10] it was 0.775 (inactive); in [11], 0.54; in [12], -0.845 (inactive). Moreover, the z-score was -0.267 (inactive) in experiment [13]; 0.825 (inactive) in experiment [15]; -0.81 (inactive) in [16]; 1.85 (inactive) in [17]; 1.49 (inactive) in experiment [18]; 0.445 in experiment [19]. Besides, the composite z-score in experiment [14] was -4.4 (inactive); in experiment [20] it was -0.0228.
In the case of `COc1ccc([C@H]2OC[C@@H]3C[C@@H](Cc4ccccc4)C(=O)N32)cc1`, the z-score is -0.706 in experiment [1]; 0.0138 in experiment [2]; 0.305 in experiment [3]; -2.13 in experiment [4]; 0.215 in experiment [5]; -0.478 in experiment [6]. For the same molecule, the z-score in [7] was -0.0784 (inactive); in experiment [8], 0.183; in experiment [9], -0.0676; in experiment [10], 0.194 (inactive); in experiment [11], -0.384; in experiment [12], -3.32 (inactive). Further, the z-score is 0.111 (inactive) in experiment [13]; -0.0513 (inactive) in [15]; -0.64 (inactive) in experiment [16]; -0.562 (inactive) in experiment [17]; -0.873 (inactive) in experiment [18]; -0.219 in experiment [19]. For the same molecule, the figures for the composite z-score in experiment [14] and in experiment [20] were -0.431 (inactive) and -0.0337, respectively.
Turning to `CCC(CC)C(O)C1C=CC2C(=O)NC(=O)C2N1Nc1ccccn1` (stereo not given), the z-score is -0.651 in [1]; -0.883 in [2]; 0.0063 in experiment [3]; 0.152 in [4]; 0.0749 in experiment [5]; -0.29 in [6]. Also, the z-score is -0.414 (inactive) in [7]; -0.07 in [8]; -0.138 in experiment [9]; -0.801 (inactive) in [10]; -1.34 in experiment [11]; 0.341 (inactive) in experiment [12]. Also, the z-score in [13] is -1.76 (inactive); in experiment [15], 0.503 (inactive); in experiment [16], 0.469 (inactive); in experiment [17], -0.485 (inactive); in [18] it was 0.333 (inactive); in [19] it was -1.11. Also, the values for the composite z-score in experiment [14] and in [20] were -0.629 (inactive) and 0.162, respectively.
`COc1ccc(C#Cc2ccc3c(c2)[C@]2(C(=O)N3)[C@H](c3ccccc3OCCO)N3[C@H](c4ccccc4)[C@H](c4ccccc4)OC(=O)[C@H]3[C@@H]2C(=O)Nc2nc3ccccc3s2)cc1`: the z-score in experiment [1] is 0.855; in experiment [2], 0.453; in experiment [3], -0.543; in experiment [4], -2.43; in experiment [5], -2.65; in experiment [6], -3.4. For the same molecule, the z-score is 2.29 (inactive) in experiment [7]; -0.631 in experiment [8]; -1.28 in experiment [9]; -2.07 (inactive) in experiment [10]; -0.927 in [11]; 1.35 (inactive) in experiment [12]. In addition, the z-score in [13] was -0.545 (inactive); in [15], 2.77 (inactive); in [16], 2.93 (inactive); in [17] it was 0.0225 (inactive); in [18], 0.132 (inactive); in experiment [19], -1.76. Also, the composite z-score in experiment [14] is -30.7 (active); in experiment [20] it was 0.0471.
Take `O=C(NCCN1CCOCC1)C1N=C(c2ccc(OCCCO)cc2)N(c2ccccc2)O1` (stereo not given): the z-score in experiment [1] was 0.264; in experiment [2], -0.126; in [3], 0.291; in experiment [4] it was 0.66; in experiment [5], -0.425; in experiment [6], 0.0176. The z-score in experiment [7] is 0.653 (inactive); in experiment [8] it was -1.28; in experiment [9] it was 1.27; in experiment [10] it was 0.712 (inactive); in experiment [11], -0.154; in experiment [12], 0.554 (inactive). The z-score in experiment [13] was 0.602 (inactive); in [15], -0.978 (inactive); in experiment [16] it was -0.377 (inactive); in experiment [17], 0.149 (inactive); in [18] it was 0.116 (inactive); in experiment [19], 0.385. For the same molecule, the values for the composite z-score in experiment [14] and in experiment [20] were 0.301 (inactive) and 0.172, respectively.
